This is a sample that favours compounds with a hit; in the whole collection about 3.6% have one here.
HEK293 cAMP ctrl – counter-screen for TSHR agonists: cAMP increase in parental HEK293 | parental HEK293 CNG cAMP sensor, membrane potential fluorescence | Potency, µM (series often up to 57.1 µM), most hits filed as activators | actives 2.5% (n = 73,000); also: nearly all actives have a fitted effect of over 55% in size
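Parental HEK 293 cells stably expressing a cAMP-gated CNG channel were loaded with membrane potential dye containing 100 uM RO 20-1724 for 60 min. Compound added for 30 min; depolarization read as fluorescence intensity at 590 nm.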
CRE Fsk mod – modulators of forskolin-stimulated CRE signaling in CHO cells; CHO CRE-bla reporter (cAMP response element driving beta-lactamase), forskolin EC10, beta-lactamase ratio; Potency, µM (highest dose often 38.2 µM), hits mostly activators; actives 2.5% (n = 71,000); active = well fitted activation curve with a large enough effect in the signal ratio, with a control signal flat, not every such curve was filed as active; inconclusive = small, poorly fitted or top-dose-only effect, or effect the other way, or a change in a side signal; the % refers to the signal ratio
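CHO CRE-bla cells, overnight plating in Opti-MEM with 0.5% dialyzed FBS; cpd titration + EC10 NKH 477, 3 h 37 °C; CCF4 2 h RT; ex 405/em 460 vs 530 ratio → %Activity, AC50.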
ERK AVP inh – inhibitors of vasopressin-stimulated ERK signaling pathway. HEK293-V1b, vasopressin-stimulated pERK AlphaScreen. Potency, µM (titrated, usually from 57.5 µM), most hits filed as inhibitors. actives 0.99% (n = 72,000). AID 995; also: nearly all actives have a fitted effect of over 55% in size
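qHTS, compounds titrated on V1b-expressing HEK293 cells. Preincubation 30 min at 37C, vasopressin 25 nM for 5 min, lysis 10 min, bead incubation 5 hr at room temperature.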
IkB sig inh – IkB pathway inhibition in ABC-DLBCL cells; ABC-DLBCL IkBa-CBG/CBR dual luciferase ratio, 4 h; response scale: scaled: untreated 0%, proteasome inhibitor 100%; actives 0.04% (n = 110,000); Potency, µM (doses to about 57.1 µM); active = well fitted curve in the direction sought with a large enough effect in the signal ratio, not every such curve was filed as active; inconclusive = small, poorly fitted or top-dose-only effect, or a change in a side signal; the % refers to the signal ratio;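 also: the direction sought is a rising ratio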
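Luminescence ratio of IκBα-fused green versus native red beetle luciferase in OCI-Ly3 cells, 4 h post-doxycycline with compound; red signal alone, scaled from basal (0%) to zero light (-100%), flagged nonspecific or cytotoxic effects.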
TSHR ag – TSH receptor (human) agonism; P16473; HEK293-CNG-TSHR cells (CNG channel as cAMP sensor), membrane potential dye, cAMP; Potency, µM (series often up to 57.1 µM), most hits filed as activators; actives 0.48% (n = 73,000); AID 926; active = well fitted activation curve with a large enough effect in the main read-out, with a control signal flat, not every such curve was filed as active; inconclusive = small, poorly fitted or top-dose-only effect, or a change in a side signal; inactive = no such curve, though single readings can be large or run the other way; reference of the percent scale not stated here;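 also: the control signal comes from parental cells without the receptor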
Target sequence (P16473 whole entry, looked up): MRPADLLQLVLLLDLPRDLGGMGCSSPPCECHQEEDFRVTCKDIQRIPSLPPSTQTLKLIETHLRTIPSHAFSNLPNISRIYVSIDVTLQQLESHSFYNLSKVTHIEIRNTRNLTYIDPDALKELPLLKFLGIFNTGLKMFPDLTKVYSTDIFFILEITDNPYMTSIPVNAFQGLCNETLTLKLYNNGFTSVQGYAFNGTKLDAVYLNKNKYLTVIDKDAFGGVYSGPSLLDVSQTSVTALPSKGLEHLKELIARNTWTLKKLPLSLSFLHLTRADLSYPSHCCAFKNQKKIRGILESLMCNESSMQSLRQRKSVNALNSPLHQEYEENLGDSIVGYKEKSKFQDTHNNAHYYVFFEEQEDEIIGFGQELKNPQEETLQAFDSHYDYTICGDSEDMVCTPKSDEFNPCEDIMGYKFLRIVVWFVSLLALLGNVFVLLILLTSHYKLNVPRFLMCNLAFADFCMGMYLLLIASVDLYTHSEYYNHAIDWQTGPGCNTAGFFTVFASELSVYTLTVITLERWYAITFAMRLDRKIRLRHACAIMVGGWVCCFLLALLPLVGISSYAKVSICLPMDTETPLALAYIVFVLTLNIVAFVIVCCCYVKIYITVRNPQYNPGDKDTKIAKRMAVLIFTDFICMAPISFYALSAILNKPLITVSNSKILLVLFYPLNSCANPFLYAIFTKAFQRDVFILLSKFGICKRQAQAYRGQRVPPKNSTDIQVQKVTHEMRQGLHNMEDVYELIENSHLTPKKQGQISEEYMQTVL
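HEK 293 cells stably expressing TSHR and a modified CNG channel, with CNG-only parental cells as counterscreen, were preloaded 60 min at room temperature with membrane potential dye containing 100 uM RO 20-1724. Compound exposure was 30 min, and depolarization was read as fluorescence at 590 nm.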
Hits are given with their value; n = inactive; u = inconclusive; x = no result shown; [ ] = dose if it differs, or a comment. Unless noted, calls follow the shape of the dose curve; as a rule, active = well fitted curve in the direction sought with a large enough effect; inconclusive = small, poorly fitted or top-dose-only effect, or another doubt; inactive = no such curve, though single readings can be large; an effect the other way counts as inactive or inconclusive.

SMILES | HEK293 cAMP ctrl | CRE Fsk mod | ERK AVP inh | IkB sig inh | TSHR ag
CCCN(CCO)Cc1cccc(Oc2ccccc2)c1 | u | n[7.6 µM] | n | n | u
O=C1OC(NC(=O)c2ccccc2)C(n2cc(CO)nn2)=C1Cl (stereo unspecified) | n | n | n | u | n
COc1ccccc1-c1cc(C(F)(F)F)nc(N2CCN(c3ccccc3)CC2)n1 | n | n | n | n | n[11.4 µM]
O=C1CC(C(=O)Nc2ncccn2)C(c2ccccc2)O1 (stereo unspecified) | n | u | n | n | n
O=C(Nc1ccc(NC(=O)c2cc3ccccc3o2)cc1)c1ccccc1 | x | x | x | n | x
CC1=C(C#N)C(C)C2=C(CC(C)(C)CC2=O)N1 (stereo unspecified) | n | u | n | n | n
O=C1c2ccccc2C(=O)N1CCCc1nc(-c2ccccn2)no1 | n | n | n | u | n
Cc1c(/C=N/n2cnnc2)c2ccccc2n1CCOc1ccc(Cl)cc1 | n | u | n | u | n
O=C(NC1CCCCC1)C(c1ccco1)N(Cc1cccnc1)C(=O)C1COc2ccccc2O1 (stereo unspecified) | 16µM | n | n | n | u
Cc1cc(NC(=O)CSc2nc3ccccc3c(=O)n2C2CCCC2)no1 | n | 13µM | n | n | x
O=c1c2c3c(sc2ncn1/N=C/c1ccco1)CCCC3 | n | n | n | n | n
COCCn1c(=O)c(-c2ccc(Cl)cc2)nc2cncnc21 | u | 10µM | n | n[11.4 µM] | u
COCCn1c(=O)c(-c2ccc(OC)cc2)nc2cnc(N3CCOCC3)nc21 | n | 2.5µM | n | n[11.4 µM] | x
Cc1cccc(OCc2nc(C#N)c(N3CC(C)CC(C)C3)o2)c1 (stereo unspecified) | 6.3µM | n | n | n | u
CCCOc1ccccc1-c1nc2c([nH]1)c(=O)[nH]c(=O)n2C | n | 13µM | n | n | n
O=c1cc(N2CCN(c3ccc(F)cc3)CC2)[nH]c(=O)n1-c1cccc(Br)c1 | x | x | x | n | x
COc1cccc(-c2ccc3ncnc(NCc4cccs4)c3c2)c1 | u | u | 16µM | n[11.4 µM] | u
c1ccc(-n2cnc3cc(NCc4ccccn4)ccc32)cc1 | n | n | n | n | n
O=S(=O)(c1ccccc1)N1CCC[C@@]2(CCN(Cc3ccccc3)C2)C1 | u | n | n | n[11.4 µM] | u
CN1CCN(c2ccc(Cl)cc2NC(=O)c2cccc(S(=O)(=O)N(C)C)c2)CC1 | n | 5µM | n | n | n
N#CC1=C(N)Oc2cc(O)ccc2C1c1cccs1 (stereo unspecified) | n | n | n | n | n
COc1ccccc1N1CCN(C(c2ccc(C)cc2)c2nnnn2C(C)C)CC1 (stereo unspecified) | 16µM | n | n | n | u
COC(=O)N1CCC[C@@]2(CCN(C(c3ccccc3)c3ccccc3)C2)C1 | 7.9µM | n | n | n[11.4 µM] | u
COc1ccc(C(c2nnnn2Cc2ccccc2)N2CCN(c3ccccc3)CC2)cc1 (stereo unspecified) | u | n | n | n | u
COc1ccccc1N(C(=O)c1ccco1)C(C(=O)NC1CCCC1)c1cccnc1 (stereo unspecified) | u | n | n | n | u
SMILES | HEK293 cAMP ctrl | CRE Fsk mod | ERK AVP inh | IkB sig inh | TSHR ag
CCC(C)C1C(C#N)=C(N)Oc2n[nH]c(-c3ccccc3)c21 (stereo unspecified) | 25.1µM | n | x | n | u
CCCn1c2ccccc2c2nnc(SCC(=O)OC)nc21 | n[11.4 µM] | 2µM | n | n | n[11.4 µM]
CN(C)c1ccc(NC(=O)CSc2nc3ccccc3c(=O)n2C2CCCCC2)cc1 | n | n | n | n | u
CCOc1cccc(-c2nnc3sc(COc4ccc(Cl)cc4)nn23)c1 | 15.8µM | n | n | n | u
COCCn1c(-c2ccc(Cl)cc2)cnc1SCC(=O)NCc1cccs1 | 10µM | n | n | u | u
CCCOc1c(OC)cccc1C1CC(=O)Nc2cc3c(cc21)OCO3 (stereo unspecified) | u | u | n | u | u
COc1ccc(-c2cnnn2-c2ccc(NC(=O)c3ccco3)cc2)cc1OC | u | 3.2µM | 16µM | n | u
Cc1c(-c2ccccc2)c(=O)oc2c(CN3CCN(C)CC3)c(O)ccc12 | x | x | x | n | x
COc1ccc(-c2nc3cnc(Oc4cccc(Cl)c4)nc3n(C3CC3)c2=O)cc1 | n | 3.2µM | n | n[11.4 µM] | n
CCOc1ccc(-n2c(SCc3nc(-c4cccs4)no3)nnc2-c2ccncc2)cc1 | 3.2µM | u | n | n | u
COc1ccc(C2=NOC(C(=O)NCc3ccc(F)cc3)C2)cc1OC (stereo unspecified) | n | 13µM | u | n | n
COc1ccc(-c2cc(=O)c3ccccc3s2)cc1 | u | n | 13µM | n | u
CCCC(=O)Nc1ccc(OCC(O)CNC(C)C)c(C(C)=O)c1 (stereo unspecified) | x | x | n | x | x
CCCc1nc2ccccc2n2cc3c(=O)n(C)c(=O)n(C)c3c12 | n | 5.01µM | n | n | n
COCCn1c(SCC(=O)N2CCCc3ccccc32)nc2ccccc2c1=O | 20µM | u | n | n | u
CCOc1ccc(Nc2oc(-c3cccs3)nc2C#N)cc1 | n | 13µM | n | n | n
O=C(CSc1nnnn1Cc1ccccc1)Nc1ccc2c(c1)OCO2 | n | n | n | n | n
Cc1onc(-c2ccccc2)c1C(=O)N1CCCN(C(=O)c2c(-c3ccccc3)noc2C)CC1 | n | n | n | n | n
CN(C)C(=O)c1ccc(-c2ccc3ncnc(NCc4cccs4)c3c2)cc1 | n | u | 32µM | n[11.4 µM] | n
Cc1cnc(CNc2nc(-c3cccc(NS(C)(=O)=O)c3)nc3ccccc23)cn1 | n | 13µM | n | n[11.4 µM] | n
CCCC[C@@H]1C[C@H]1C(NC(=O)c1cccnc1)c1ccc(Cl)cc1 (stereo partly specified) | 25µM | n | u | x | u
CCN1CCN(C(=O)c2cnn3c(C(F)F)cc(-c4ccc(C)cc4)nc23)CC1 | 16µM | n | n | n | u
COc1ccc(-c2nc3cnc(N4CCOCC4)nc3n(C[C@H]3CCCO3)c2=O)cc1 | n[2.29 µM] | u | u | n[11.4 µM] | n
COC(=O)Cc1ccc(NC(=O)c2cccs2)cc1 | n | n | n | u | n
C=CCn1c(SCn2nnc3ccccc3c2=O)nc2scc(-c3cccs3)c2c1=O | n | 2µM | n | n | n
CCc1nc(SCc2cccnc2)c2c(=O)n(C)c(=O)n(C)c2n1 | n | 2.5µM | x | n | n[11.4 µM]
O=C(CSc1nncs1)NCc1ccc2c(c1)OCO2 | n | n | n | n | n

Screens deposited in PubChem BioAssay by National Center for Advancing Translational Sciences (NCATS).
